# Laboratory results reported in PubChem BioAssay (EPA / NIEHS).
# Records with an inconclusive call do not appear. Active and inactive are the calls of the source. How the source made its calls: active means hit-call score of the fitted dose curve at least 0.9, where 1 is the maximum; inconclusive means response in the unintended direction; inactive means score below 0.9.
# Legend:
# [1] = target: human Serotonin, 5-Hydroxytryptamine Receptor 2A (5HT2A), HTR2A (gene 3356) (UniProt P28223); experiment: NVS_GPCR_h5HT2A: NovaScreen (NVS) G Protein-Coupled Receptor Assay for human Serotonin, 5-Hydroxytryptamine Receptor 2A (5HT2A) (AID 2283249)
# Chain of human Serotonin, 5-Hydroxytryptamine Receptor 2A (5HT2A), HTR2A (gene 3356) (P28223 whole entry, looked up): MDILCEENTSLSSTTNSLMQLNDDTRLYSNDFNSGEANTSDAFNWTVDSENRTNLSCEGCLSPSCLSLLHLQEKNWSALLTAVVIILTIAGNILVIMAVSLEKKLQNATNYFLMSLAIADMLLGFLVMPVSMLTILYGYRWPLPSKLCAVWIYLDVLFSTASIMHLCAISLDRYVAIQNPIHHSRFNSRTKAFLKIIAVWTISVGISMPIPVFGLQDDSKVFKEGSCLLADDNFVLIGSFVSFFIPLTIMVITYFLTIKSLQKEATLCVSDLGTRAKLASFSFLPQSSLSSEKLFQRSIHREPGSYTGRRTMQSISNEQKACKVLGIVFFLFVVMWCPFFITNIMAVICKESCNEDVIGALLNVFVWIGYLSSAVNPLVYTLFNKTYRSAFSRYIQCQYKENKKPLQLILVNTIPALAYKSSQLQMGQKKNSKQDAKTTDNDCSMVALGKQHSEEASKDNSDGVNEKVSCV
# Method in brief: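 Human cortex membranes, cell-free radioligand binding; filter-based scintillation read 1.5 h after dosing. Duplicate screen at 25 uM first; displacement of specific binding (loss of signal) versus DMSO.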
# [2] = target: human Adenosine A1 Receptor (AdoRA1), ADORA1 (gene 134) (UniProt P30542); experiment: NVS_GPCR_hAdoRA1: NovaScreen (NVS) G Protein-Coupled Receptor Assay for human Adenosine A1 Receptor (AdoRA1) (AID 2283254)
# Chain of human Adenosine A1 Receptor (AdoRA1), ADORA1 (gene 134) (P30542 whole entry, looked up): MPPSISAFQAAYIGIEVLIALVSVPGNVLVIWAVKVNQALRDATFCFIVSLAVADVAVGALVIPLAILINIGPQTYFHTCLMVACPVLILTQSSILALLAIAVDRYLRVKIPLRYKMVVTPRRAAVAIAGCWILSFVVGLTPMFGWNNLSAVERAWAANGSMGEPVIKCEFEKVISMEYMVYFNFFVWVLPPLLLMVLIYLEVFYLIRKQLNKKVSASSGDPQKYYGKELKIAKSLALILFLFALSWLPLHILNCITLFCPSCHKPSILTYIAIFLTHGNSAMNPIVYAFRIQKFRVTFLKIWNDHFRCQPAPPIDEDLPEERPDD
# Method in brief: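 Radioligand binding was run on human cortical membranes, cell-free, with filter-based scintillation counting 1 h after dosing. The primary screen was duplicate at 25 uM, followed by concentration series. Signal loss versus DMSO was fitted positive-direction.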
# [3] = target: human Serotonin, 5-Hydroxytryptamine Receptor 7 (5HT7), HTR7 (gene 3363) (UniProt P34969); experiment: NVS_GPCR_h5HT7: NovaScreen (NVS) G Protein-Coupled Receptor Assay for human Serotonin, 5-Hydroxytryptamine Receptor 7 (5HT7) (AID 2283255);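 further: hits reduce specific radioligand binding relative to DMSO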
# Chain of human Serotonin, 5-Hydroxytryptamine Receptor 7 (5HT7), HTR7 (gene 3363) (P34969 whole entry, looked up): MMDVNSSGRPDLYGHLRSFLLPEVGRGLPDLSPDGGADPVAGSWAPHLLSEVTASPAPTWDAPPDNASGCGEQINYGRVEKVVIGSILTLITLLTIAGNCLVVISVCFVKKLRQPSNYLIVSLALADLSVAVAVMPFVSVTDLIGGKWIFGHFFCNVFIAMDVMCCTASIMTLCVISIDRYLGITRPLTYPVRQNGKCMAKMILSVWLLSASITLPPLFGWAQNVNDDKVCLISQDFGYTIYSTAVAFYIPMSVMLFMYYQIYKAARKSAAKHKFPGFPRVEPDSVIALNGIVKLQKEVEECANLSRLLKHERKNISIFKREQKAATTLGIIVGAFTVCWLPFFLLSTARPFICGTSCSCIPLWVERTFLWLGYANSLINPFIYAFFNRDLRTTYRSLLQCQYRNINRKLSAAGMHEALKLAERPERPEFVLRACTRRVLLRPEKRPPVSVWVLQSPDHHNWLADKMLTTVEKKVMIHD
# Method in brief: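 Radioligand displacement on membranes from CHO cells expressing human 5HT7, 1 h incubation, filter-based scintillation counting. Primary screen used a single 25 uM concentration in duplicate; actives were followed up in concentration series.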
# [4] = target: human Adenosine A2a Receptor (AdoRA2a), ADORA2A (gene 135) (UniProt P29274); experiment: NVS_GPCR_hAdoRA2a: NovaScreen (NVS) G Protein-Coupled Receptor Assay for human Adenosine A2a Receptor (AdoRA2a) (AID 2283256)
# Method in brief: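 Radioligand displacement on HEK293-derived membrane protein, cell-free; filter-based scintillation counting 1.5 hours after dosing, loss of signal vs DMSO. Single-point duplicate screen at 25 uM, actives retested in concentration series.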
# [5] = target: human Adrenergic, Alpha 2c Receptor (Adra2C), ADRA2C (gene 152) (UniProt P18825); experiment: NVS_GPCR_hAdra2C: NovaScreen (NVS) G Protein-Coupled Receptor Assay for human Adrenergic, Alpha 2c Receptor (Adra2C) (AID 2283259)
# Chain of human Adrenergic, Alpha 2c Receptor (Adra2C), ADRA2C (gene 152) (P18825 whole entry, looked up): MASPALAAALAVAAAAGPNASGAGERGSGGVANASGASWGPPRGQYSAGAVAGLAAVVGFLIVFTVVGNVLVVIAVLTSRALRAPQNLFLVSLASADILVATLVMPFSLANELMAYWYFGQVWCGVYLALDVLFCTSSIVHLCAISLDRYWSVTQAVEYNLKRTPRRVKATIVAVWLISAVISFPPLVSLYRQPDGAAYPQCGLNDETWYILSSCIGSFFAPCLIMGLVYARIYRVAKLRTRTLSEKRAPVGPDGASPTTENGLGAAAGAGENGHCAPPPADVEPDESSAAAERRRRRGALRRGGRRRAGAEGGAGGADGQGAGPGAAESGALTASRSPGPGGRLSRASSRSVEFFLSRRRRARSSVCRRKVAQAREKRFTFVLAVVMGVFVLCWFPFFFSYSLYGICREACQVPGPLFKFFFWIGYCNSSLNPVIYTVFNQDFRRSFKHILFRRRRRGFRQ
# Method in brief: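 Radioligand binding on Sf9-expressed receptor membranes, 1 h after chemical dosing, filter-based scintillation read-out. Loss of binding fitted positively versus DMSO; primary duplicate screen at 25 uM, actives retested in concentration series.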
# [6] = target: human Dopamine Receptor D2 (DRD2), DRD2 (gene 1813) (UniProt P14416); experiment: NVS_GPCR_hDRD2s: NovaScreen (NVS) G Protein-Coupled Receptor Assay for human Dopamine Receptor D2 (DRD2) (AID 2283266)
# Chain of human Dopamine Receptor D2 (DRD2), DRD2 (gene 1813) (P14416 whole entry, looked up): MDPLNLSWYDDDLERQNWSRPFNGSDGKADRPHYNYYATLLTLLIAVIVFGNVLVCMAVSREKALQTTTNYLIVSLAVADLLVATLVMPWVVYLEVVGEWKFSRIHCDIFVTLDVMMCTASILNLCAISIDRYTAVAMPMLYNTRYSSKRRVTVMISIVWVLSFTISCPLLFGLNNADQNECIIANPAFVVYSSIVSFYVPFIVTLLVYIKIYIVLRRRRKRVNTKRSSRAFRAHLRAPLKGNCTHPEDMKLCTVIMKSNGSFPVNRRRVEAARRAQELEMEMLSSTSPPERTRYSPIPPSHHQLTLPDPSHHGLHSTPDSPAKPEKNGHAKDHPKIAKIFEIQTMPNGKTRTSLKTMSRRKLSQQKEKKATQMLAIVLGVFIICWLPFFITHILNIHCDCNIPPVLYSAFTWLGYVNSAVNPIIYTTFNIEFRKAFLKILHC
# Method in brief: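 Radioligand displacement used human DRD2 membranes extracted from CHO cells and was read by filter-based scintillation counting after 1.5 hours. Primary screening was in duplicate at 25 uM. Loss of signal versus DMSO was fitted, with concentration series in follow-up.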
# [7] = target: human Histamine 1 Receptor (H1), HRH1 (gene 3269) (UniProt P35367); experiment: NVS_GPCR_hH1: NovaScreen (NVS) G Protein-Coupled Receptor Assay for human Histamine 1 Receptor (H1) (AID 2283268)
# Chain of human Histamine 1 Receptor (H1), HRH1 (gene 3269) (P35367 whole entry, looked up): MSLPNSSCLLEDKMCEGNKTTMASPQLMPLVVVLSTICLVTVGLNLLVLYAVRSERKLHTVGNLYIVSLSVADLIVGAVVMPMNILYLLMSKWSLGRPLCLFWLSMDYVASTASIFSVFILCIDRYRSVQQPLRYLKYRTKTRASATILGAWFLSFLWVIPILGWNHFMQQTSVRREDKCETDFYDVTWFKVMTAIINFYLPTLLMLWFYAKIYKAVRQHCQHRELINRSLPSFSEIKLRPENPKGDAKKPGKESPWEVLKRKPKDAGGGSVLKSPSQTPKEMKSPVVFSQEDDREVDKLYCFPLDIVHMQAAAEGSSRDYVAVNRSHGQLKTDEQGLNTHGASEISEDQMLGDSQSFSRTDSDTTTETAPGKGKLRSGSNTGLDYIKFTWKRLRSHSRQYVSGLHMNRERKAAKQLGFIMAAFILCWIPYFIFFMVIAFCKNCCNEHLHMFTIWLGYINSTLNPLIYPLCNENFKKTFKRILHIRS
# Method in brief: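 Cell-free radioligand displacement at human H1 receptor, 1 h, filter scintillation counting; primary screen 25 uM in duplicate, hits in concentration series; loss of binding fitted vs DMSO.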
# [8] = test system: bovine Histamine 1 Receptor (H1), gene 281231; experiment: NVS_GPCR_bH1: NovaScreen (NVS) G Protein-Coupled Receptor Assay for bovine Histamine 1 Receptor (H1) (AID 2283246)
# Method in brief: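 Radioligand displacement on bovine cerebellar membranes, 1 h after dosing, filter-based scintillation read-out; loss of signal vs DMSO. Duplicate single-concentration screen at 25 uM, then concentration-response up to 50 uM for hits.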
# [9] = target: guinea pig Leukotriene D4 Receptor (LTD4), CYSLTR1 (gene 100135514) (UniProt Q2NNR5); experiment: NVS_GPCR_gLTD4: NovaScreen (NVS) G Protein-Coupled Receptor Assay for guinea pig Leukotriene D4 Receptor (LTD4) (AID 2283248)
# Method in brief: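 Radioligand displacement on guinea pig lung membranes, 1 h incubation, filtration and scintillation counting; DMSO as negative control. Duplicate 25 uM primary screen, then singleton concentration-response up to 50 uM.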
# [10] = target: human Serotonin, 5-Hydroxytryptamine Receptor 5A (5HT5A), HTR5A (gene 3361) (UniProt P47898); experiment: NVS_GPCR_h5HT5A: NovaScreen (NVS) G Protein-Coupled Receptor Assay for human Serotonin, 5-Hydroxytryptamine Receptor 5A (5HT5A) (AID 2283251)
# Chain of human Serotonin, 5-Hydroxytryptamine Receptor 5A (5HT5A), HTR5A (gene 3361) (P47898 whole entry, looked up): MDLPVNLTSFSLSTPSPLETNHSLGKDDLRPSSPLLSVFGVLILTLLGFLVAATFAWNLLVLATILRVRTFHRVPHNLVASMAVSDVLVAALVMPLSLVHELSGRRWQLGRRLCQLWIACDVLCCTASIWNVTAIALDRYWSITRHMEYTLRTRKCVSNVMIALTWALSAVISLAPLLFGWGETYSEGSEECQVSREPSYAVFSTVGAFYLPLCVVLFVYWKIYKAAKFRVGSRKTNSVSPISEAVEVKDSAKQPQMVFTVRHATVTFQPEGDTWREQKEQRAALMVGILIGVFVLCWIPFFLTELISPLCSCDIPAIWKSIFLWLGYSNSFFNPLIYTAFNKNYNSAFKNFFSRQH
# Method in brief: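 Cell-free radioligand displacement binding on HEK293-derived membrane protein, 1 h incubation, filter-based scintillation counting. Primary screen in duplicate at 25 uM, actives followed in concentration series; loss of signal fitted versus DMSO.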
# [11] = target: human Adrenergic, Beta 1 Receptor (Adrb1), ADRB1 (gene 153) (UniProt P08588); experiment: NVS_GPCR_hAdrb1: NovaScreen (NVS) G Protein-Coupled Receptor Assay for human Adrenergic, Beta 1 Receptor (Adrb1) (AID 2283258)
# Chain of human Adrenergic, Beta 1 Receptor (Adrb1), ADRB1 (gene 153) (P08588 whole entry, looked up): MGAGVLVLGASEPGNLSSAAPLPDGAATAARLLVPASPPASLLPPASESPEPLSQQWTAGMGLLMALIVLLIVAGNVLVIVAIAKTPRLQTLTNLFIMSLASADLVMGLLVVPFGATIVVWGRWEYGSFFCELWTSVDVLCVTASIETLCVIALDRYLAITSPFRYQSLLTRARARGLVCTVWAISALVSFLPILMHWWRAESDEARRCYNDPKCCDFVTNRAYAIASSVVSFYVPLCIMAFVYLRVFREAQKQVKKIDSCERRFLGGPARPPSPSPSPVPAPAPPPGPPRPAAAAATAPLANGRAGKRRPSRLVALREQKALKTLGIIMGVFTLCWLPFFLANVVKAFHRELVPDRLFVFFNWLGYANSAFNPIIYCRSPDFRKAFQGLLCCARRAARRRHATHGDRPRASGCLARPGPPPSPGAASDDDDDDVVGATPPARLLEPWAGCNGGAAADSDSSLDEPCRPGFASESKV
# Method in brief: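 Cell-free radioligand displacement on receptor from human neuroepithelioma cells; 2 h after dosing, filter-based scintillation counting. Primary screen in duplicate at 25 uM, actives retested in concentration series; loss of signal vs DMSO baseline.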
# [12] = target: Type-1 angiotensin II receptor (Homo sapiens) (UniProt P30556); experiment: NVS_GPCR_hAT1: NovaScreen (NVS) G Protein-Coupled Receptor Assay for human Angiotensin II receptor type 1 (AT1) (AID 2283263)
# Method in brief: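 Membranes from KAN-TS cells; radioligand competitive displacement, 3 h, filtration and scintillation counting. Single-point duplicate screen at 25 uM, then concentration-response up to 50 uM for hits; loss of signal fitted versus DMSO.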
# [13] = target: human Serotonin, 5-Hydroxytryptamine Receptor 6 (5HT6), HTR6 (gene 3362) (UniProt P50406); experiment: NVS_GPCR_h5HT6: NovaScreen (NVS) G Protein-Coupled Receptor Assay for human Serotonin, 5-Hydroxytryptamine Receptor 6 (5HT6) (AID 2283253)
# Chain of human Serotonin, 5-Hydroxytryptamine Receptor 6 (5HT6), HTR6 (gene 3362) (P50406 whole entry, looked up): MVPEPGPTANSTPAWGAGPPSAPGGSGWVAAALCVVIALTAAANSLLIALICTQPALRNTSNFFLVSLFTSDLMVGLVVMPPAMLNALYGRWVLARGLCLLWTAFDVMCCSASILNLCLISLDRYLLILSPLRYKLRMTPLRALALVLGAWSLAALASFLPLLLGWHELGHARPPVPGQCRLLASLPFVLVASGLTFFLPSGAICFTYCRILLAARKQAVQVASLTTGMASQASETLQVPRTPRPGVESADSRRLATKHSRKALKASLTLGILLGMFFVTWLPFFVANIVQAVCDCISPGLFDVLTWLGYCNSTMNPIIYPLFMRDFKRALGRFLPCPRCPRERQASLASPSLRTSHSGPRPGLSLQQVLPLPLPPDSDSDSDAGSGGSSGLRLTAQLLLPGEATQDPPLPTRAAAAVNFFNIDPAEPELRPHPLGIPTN
# Method in brief: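 Radioligand binding to 5HT6 in HEK293-derived membranes, cell-free, 1 h after dosing; bound ligand measured by filter-based scintillation counting. Primary screen in duplicate at 25 uM; actives retested in concentration series.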
# [14] = target: Beta-2 adrenergic receptor (Homo sapiens) (UniProt P07550); experiment: NVS_GPCR_hAdrb2: NovaScreen (NVS) G Protein-Coupled Receptor Assay for human Adrenergic, Beta 2 Receptor (Adrb2) (AID 2283261)
# Method in brief: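 Filter-based radioligand binding using receptor prepared from CHO cells, 1 h incubation, scintillation counting. Primary screen in duplicate at 25 uM, actives retested in concentration series; loss of binding relative to DMSO.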
# [15] = target: human Adrenergic, Beta 3 Receptor (Adrb3), ADRB3 (gene 155) (UniProt P13945); experiment: NVS_GPCR_hAdrb3: NovaScreen (NVS) G Protein-Coupled Receptor Assay for human Adrenergic, Beta 3 Receptor (Adrb3) (AID 2283262)
# Chain of human Adrenergic, Beta 3 Receptor (Adrb3), ADRB3 (gene 155) (P13945 whole entry, looked up): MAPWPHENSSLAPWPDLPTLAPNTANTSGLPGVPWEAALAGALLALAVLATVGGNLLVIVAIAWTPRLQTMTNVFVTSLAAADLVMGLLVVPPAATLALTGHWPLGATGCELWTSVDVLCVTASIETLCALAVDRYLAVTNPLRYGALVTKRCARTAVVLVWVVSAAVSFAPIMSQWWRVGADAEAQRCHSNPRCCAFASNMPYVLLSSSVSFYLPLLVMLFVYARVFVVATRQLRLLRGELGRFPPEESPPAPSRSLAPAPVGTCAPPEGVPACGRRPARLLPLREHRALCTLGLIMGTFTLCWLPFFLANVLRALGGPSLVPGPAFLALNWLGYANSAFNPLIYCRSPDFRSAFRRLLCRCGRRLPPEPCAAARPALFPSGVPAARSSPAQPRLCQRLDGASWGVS
# Method in brief: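 Membranes from SK-N-MC cells pretreated with isoproterenol and 8-bromo-cAMP were used in a radioligand competitive displacement binding assay. Binding was read by filter-based scintillation counting 1 hour after dosing. Primary screening was in duplicate at 25 uM, with concentration series in follow-up.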
# [16] = target: human Dopamine Receptor D4.4 (DRD4.4), DRD4 (gene 1815) (UniProt P21917); experiment: NVS_GPCR_hDRD4.4: NovaScreen (NVS) G Protein-Coupled Receptor Assay for human Dopamine Receptor D4.4 (DRD4.4) (AID 2283264)
# Method in brief: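 Radioligand displacement on human DRD4.4 from CHO-derived membranes, 1 hour incubation, bound counts read by filtration and scintillation. Primary screen in duplicate at 25 uM; actives followed up in concentration series.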
# [17] = target: human Endothelin Receptor Type A (ETA), EDNRA (gene 1909) (UniProt P25101); experiment: NVS_GPCR_hETA: NovaScreen (NVS) G Protein-Coupled Receptor Assay for human Endothelin Receptor Type A (ETA) (AID 2283265)
# Method in brief: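 Cell-free radioligand displacement using SH-SY5Y-derived protein, 3 h incubation, filter-based scintillation counting. Primary screen in duplicate at 25 uM; actives then run in concentration-response up to 50 uM; loss of binding fitted versus DMSO.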
# [18] = target: D(1A) dopamine receptor (Homo sapiens) (UniProt P21728); experiment: NVS_GPCR_hDRD1: NovaScreen (NVS) G Protein-Coupled Receptor Assay for human Dopamine Receptor D1 (DRD1) (AID 2283269)
# Chain of D(1A) dopamine receptor (Homo sapiens) (P21728 whole entry, looked up): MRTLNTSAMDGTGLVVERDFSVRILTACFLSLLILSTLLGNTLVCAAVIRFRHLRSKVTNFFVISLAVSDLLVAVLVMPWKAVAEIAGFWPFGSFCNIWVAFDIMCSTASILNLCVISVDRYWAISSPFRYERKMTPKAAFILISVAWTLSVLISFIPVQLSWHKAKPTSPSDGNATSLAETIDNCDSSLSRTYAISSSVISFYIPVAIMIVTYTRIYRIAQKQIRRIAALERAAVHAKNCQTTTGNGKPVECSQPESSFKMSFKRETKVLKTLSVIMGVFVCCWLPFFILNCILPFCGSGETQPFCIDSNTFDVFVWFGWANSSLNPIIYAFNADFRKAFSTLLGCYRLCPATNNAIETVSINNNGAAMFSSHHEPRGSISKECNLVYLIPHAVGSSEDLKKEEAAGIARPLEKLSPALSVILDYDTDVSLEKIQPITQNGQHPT
# Method in brief: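 Radioligand displacement binding on membranes/protein extracted from HEK293 expressing human D1, cell-free; read 1 h after dosing by filter-based scintillation counting. Primary screen in duplicate at 25 uM, actives followed up in concentration series; signal loss versus DMSO baseline.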
compound,measurement,setting,value
COc1cc(C(=O)NC2CCN(C)CC2)ccc1Nc1ncc2c(n1)N(C1CCCC1)CC(F)(F)C(=O)N2C,AC50,[1],23.2 µM (active)
same,AC50,[2],4.71 µM (active)
same,AC50,[3],3.25 µM (active)
same,AC50,[4],13.8 µM (active)
same,AC50,[5],6.01 µM (active)
same,outcome,[6],inactive
same,AC50,[7],2.74 µM (active)
O=CCCCC=O,outcome,[8],inactive
OC12N=C(c3ccccc3)SC1Cc1cc(Cl)ccc12 (stereo not drawn),outcome,[1],inactive
CC(C)(C)c1csc(-c2cc3cc(OCc4ccccc4CC(=O)O)ccc3o2)n1,AC50,[9],0.0125 µM (active)
same,outcome,[10],inactive
same,outcome,[11],inactive
same,outcome,[12],inactive
CN(C)c1ccc(C(=C2C=CC(=[N+](C)C)C=C2)c2ccc(N(C)C)cc2)cc1,AC50,[10],1.99 µM (active)
same,AC50,[13],13.9 µM (active)
same,AC50,[2],10.5 µM (active)
same,AC50,[3],4.11 µM (active)
same,AC50,[5],1.79 µM (active)
same,AC50,[14],14.4 µM (active)
same,AC50,[15],16.3 µM (active)
same,AC50,[16],1.11 µM (active)
same,AC50,[17],1.81 µM (active)
same,AC50,[6],2.02 µM (active)
NCc1cccc(C2CCN(C(=O)c3ccc(C#Cc4ccccc4F)o3)CC2)c1,AC50,[10],18.4 µM (active)
same,AC50,[13],8.69 µM (active)
same,AC50,[2],15.8 µM (active)
same,AC50,[3],6.87 µM (active)
same,AC50,[11],20.6 µM (active)
same,AC50,[5],4.51 µM (active)
same,AC50,[14],12.6 µM (active)
same,outcome,[15],inactive
same,AC50,[16],25 µM (active)
same,AC50,[6],9.74 µM (active)
same,AC50,[7],22.1 µM (active)
same,AC50,[18],5.14 µM (active)
CCCCCCCCN(C)CCCCCCCC,outcome,[15],inactive
same,outcome,[6],inactive
CCCCCCCCCCCC[N+](C)(C)C,AC50,[1],4.04 µM (active)
same,AC50,[3],17.3 µM (active)
same,AC50,[15],25 µM (active)
same,AC50,[6],13 µM (active)
same,AC50,[7],15.7 µM (active)
same,AC50,[18],16.1 µM (active)
